Rab9 prom act: activates the Rab9 promoter; Huh7 Rab9 promoter-luciferase reporter, luminescence, 24 h; Potency, µM (highest dose often 9.22 µM), without a hit: top-dose activation, negative = inhibition, usual class: activators; 320,000 compounds, 2.8% hits; AID 485297; also: % of control where 0% means no effect; nearly all actives have a fitted effect of over 60% in size
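Using Huh7 cells stably transfected with Rab9 promoter–luciferase, compounds were incubated 24 h at 37 °C, 5% CO2; luciferase luminescence was read 10 min after reagent addition.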
FLuc counter: counter-screen for miR-21 project: firefly luciferase inhibitors or activators; AID 588342; purified FLuc, Km substrates, luminescence inhibition; Potency, µM (doses to about 57.5 µM), for inactives: top-dose activity change, negative = inhibition, hits mostly inhibitors; P08659; 360,000 compounds, 6.9% hits;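 also: plate controls were vehicle for no effect and reference inhibitor for full effect; nearly all actives have a fitted effect of over 55% in size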
Target sequence (P08659 whole entry, looked up): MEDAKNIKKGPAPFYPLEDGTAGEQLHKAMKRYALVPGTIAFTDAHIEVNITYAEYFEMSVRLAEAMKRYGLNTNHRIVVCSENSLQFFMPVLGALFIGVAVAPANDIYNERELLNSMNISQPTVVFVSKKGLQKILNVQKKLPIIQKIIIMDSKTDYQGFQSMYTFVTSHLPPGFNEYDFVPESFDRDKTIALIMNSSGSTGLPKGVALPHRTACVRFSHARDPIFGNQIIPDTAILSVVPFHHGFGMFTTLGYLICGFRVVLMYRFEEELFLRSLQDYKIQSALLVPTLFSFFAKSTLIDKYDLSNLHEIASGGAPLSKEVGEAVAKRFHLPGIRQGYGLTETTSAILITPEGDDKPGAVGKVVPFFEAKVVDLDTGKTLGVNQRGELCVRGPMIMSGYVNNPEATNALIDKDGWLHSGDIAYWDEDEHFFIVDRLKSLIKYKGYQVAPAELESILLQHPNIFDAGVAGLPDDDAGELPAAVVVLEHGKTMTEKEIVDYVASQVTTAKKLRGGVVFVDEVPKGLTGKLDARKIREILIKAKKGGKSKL
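Biochemical qHTS of compounds, final roughly 60 µM downward over six points, against 10 nM purified firefly luciferase using Km concentrations of substrates (10 uM D-luciferin, 10 uM ATP) in Tris acetate pH 7.5 buffer; luminescence output.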
SMN2 splice enh: SMN2 splice variant enhancement. HEK293 SMN2-luciferase splicing reporter, luminescence, 30-36 h. Potency, µM (top dose mostly 46.1 µM), for the others: at the highest dose activity change, positive = activation, usual class: activators. 210,000 compounds, 2.8% hits. AID 1458; also: % of control where 0% means no effect; nearly all actives have a fitted effect of over 55% in size
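HEK293 cells carry an SMN2 […]–luciferase reporter in which exon 7 inclusion puts luciferase in frame. Cells were plated 10-12 h before compound addition, then incubated 30-36 h at 37C. ONE-Glo luminescence was read; sodium butyrate at 4.5 mM final served as control.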
ELG1 genotox: genotoxicity induction in ELG1-luciferase HEK293T cells; HEK293T ELG1-luciferase reporter, luminescence, 16 h; 330,000 compounds, 1.3% hits; Potency, µM (doses to about 46 µM), without a hit: at the highest dose activity change, positive = activation, hits mostly activators; also: % of control where 0% means no effect; nearly all actives have a fitted effect of over 60% in size
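HEK293T cells expressing luciferase-tagged ELG1 were exposed to compound or DMSO vehicle for 16 hr at 37 °C and 5% CO2. Luciferase activity was then measured with ONE-Glo after 30 min at room temperature.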
NPC1 prom act: activators of NPC1 promoter; Huh7 NPC1 promoter luciferase reporter, 24 h; Potency, µM (doses to about 9.22 µM), for inactives: at the highest dose activation, most hits filed as activators; 320,000 compounds, 2.4% hits; also: % of control where 0% means no effect; nearly all actives have a fitted effect of over 60% in size
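Compounds in DMSO were transferred onto Huh7 NPC1-luciferase reporter cells pre-incubated 2 h; after 24 h at 37 °C, Amplite reagent was dispensed and luminescence recorded 10 min later.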
Luc counter: Kinase-Glo luciferase inhibition (counter-screen); Q27757; Kinase-Glo luciferase, ATP luminescence, 8 min; Potency, µM (top dose mostly 38.3 µM), for inactives: at the highest dose activity change, negative = inhibition, most hits filed as inhibitors; 200,000 compounds, 0.28% hits; also: % is scaled to controls: 0 for no effect and ±100 for the full control effect; nearly all actives have a fitted effect of over 60% in size
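Light output from Kinase-Glo luciferase with luciferin and 10 uM ATP in 50 mM imidazole pH 7.2, KCl, MgCl2, Tween 20, BSA; compound pin-delivered, 8-min ambient incubation, then luminescence read.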
* = called active by the depositor; ? = inconclusive; / = not tested or not shown; [ ] = dose if it differs, or a comment. Compounds with a hit are over-represented: about 7.5% of the library has one in this group of screens. Calls follow the shape of the dose curve; as a rule, active = well fitted curve in the direction sought with a large enough effect; inconclusive = small, poorly fitted or top-dose-only effect, or another doubt; inactive = no such curve, though single readings can be large; an effect the other way counts as inactive or inconclusive. Potency is read from the fitted curve at half-maximal effect.

SMILES	Rab9 prom act	FLuc counter	SMN2 splice enh	ELG1 genotox	NPC1 prom act	Luc counter
O=C(c1cc2c(=O)n3ccccc3nc2s1)N1CCc2ccccc2C1	-6%	?	?	5%	0%	-4%
CCN(CC)c1ccc(/C=N/NC(=O)c2ccoc2C)cc1	?	1.1µM*	/	0.73µM*	0.5µM*	/
Cc1ccc(C(=O)N=c2sccn2C)cc1S(=O)(=O)N1CCOCC1	1.4µM*	?	/	?	4µM*	/
O=C(Nc1ncn[nH]1)c1cccc(F)c1	-2%	0%	/	2%	-2%	/
COc1ccc(-c2[nH]ncc2/C=N\NC(=O)c2ccc(C(C)(C)C)cc2)cc1OC	4%	1.3µM*	?	3%	1%	-5%
CCN(CC)S(=O)(=O)c1cccc(C(=O)N/N=C/c2cccc(O)c2O)c1	-2%	8.5µM*	-67%	?	-7%	1%
Cc1c(C(=O)Nc2cccc(F)c2)oc2c1-c1nn(Cc3c(F)cccc3Cl)cc1CC2	/	4%	/	/	/	/
NS(=O)(=O)c1ccc(Nc2nc(-c3ccc(F)cc3)cs2)cc1	-2%	4%	-52%	-6%	-3%	5%
Cc1ccc(C(=O)/C=C/c2ccc3c(c2)OCO3)o1	25%	2.4µM*	3%	4%	-5%	-12%
Cc1ccc(C(=O)Nc2ccc(O)c(C(=O)O)c2)o1	-6%	?	14%	-4%	-3%	-5%
O=C(CSc1nnc(-c2cccs2)o1)N1CCOCC1	0%	0%	-1%	4%	-1%	-4%
COc1ccc(NC(=O)C(=O)c2cn(CC(=O)N3CCOCC3)c3ccccc23)cc1OC	-1%	?	/	-1%	0%	/
Clc1ccc2nc3c4ccccc4cnn3c2c1	-3%[1.84 µM]	1.9µM*	2.8µM*	8.2µM*	10%	?
CC(C)(C)C1CCc2c(sc3ncn(N)c(=N)c23)C1 (stereo not given)	-2%	-3%	/	-10%	-2%	/
CCOC(=O)c1sc(NC(=O)c2ccccc2OC)nc1C	28%	0.43µM*	2.5µM*	1.8µM*	1%	10µM*
CN(C)c1ccc(CNC(=O)c2cc3cc(S(=O)(=O)N4CCCCC4)ccc3n2C)cc1	/	6%	/	/	/	/
COc1ccc(C(=O)Nc2ccccc2C(=O)NC(Cc2c[nH]c3ccccc23)C(=O)O)cc1 (stereo not given)	-3%	15µM*	-10%	3%	2%	-1%
CC(=O)Oc1ccc(-c2csc(Nc3cccc(C)n3)n2)cc1	?	3.4µM*	/	13µM*	2.2µM*	/
CCN(CC)c1ccc(NC(=O)c2ccc(Br)o2)cc1	0.79µM*	5.4µM*	11µM*	?	1.6µM*	-2%
CCCCn1[nH]c(-c2ccccc2)cc1=O	4%	?	2%	0%	7%	-1%
COC(=O)c1nnn(-c2cccc(Cl)c2)c1C(=O)OC	-1%	-1%	/	2%	-5%	/
COc1ccc2nc(NC(=O)c3ccccc3-c3ccccc3C(=O)O)sc2c1	-12%	?	-1%	6%	-1%	1%
CC(=O)Nc1ccc(-c2csc(Nc3cc(C)ccn3)n2)cc1	11%	15µM*	-58%	-14%	?	-1%
COc1ccc2c(c1OC)C(=O)N(c1nccs1)C2	?	15µM*	13µM*	18µM*	?	-4%
COc1ccc(C)cc1NC(=O)c1cc2c(s1)CCC2	?	15µM*	?	13%	1%	-5%
SMILES	Rab9 prom act	FLuc counter	SMN2 splice enh	ELG1 genotox	NPC1 prom act	Luc counter
COC(=O)Cc1cc(=O)n(-c2ccccc2)[nH]1	2%	2%	25%	-3%	-1%	2%
CCc1ccc(-c2nc(SCC(=O)NC3CCS(=O)(=O)C3)n[nH]2)cc1 (stereo not given)	19%	5.4µM*	/	?	20%	/
Clc1ccc(-c2cnc(Oc3ccccc3)nc2)cc1	2.8µM*	2.7µM*	14µM*	?	0.79µM*	-2%
COc1ccc(-c2csc(Nc3cccnc3)n2)cc1OC	28%	2.4µM*	-13%	4%	15%	10%
O=C(O)c1ccc(N/N=C/c2cc3ccccc3nc2Cl)cc1	2µM*	0.76µM*	/	?	1.4µM*	/
CCOc1ccc(C(=O)Nc2ccc(-c3nc4cc(C)ccc4o3)cc2)cc1	/	-14%	/	/	/	/
CC(C)OCCCNC(=O)C(=O)Nc1c2c(nn1-c1ccccc1)CS(=O)(=O)C2	/	5%	/	/	/	/
Cn1c(/C=N/Nc2nc3ccccc3[nH]2)nc2ccccc21	3.5µM*	1.5µM*	4µM*	1.2µM*	?	-6%
COc1ccc(-n2c(=O)c3ccc(C(=O)NCc4ccc(C)cc4)cc3n(Cc3ccc(Cl)cc3)c2=O)cc1	/	1%	7%	/	/	/
O=C(N/N=C/c1cccc2ccccc12)c1ccc(CN2CCOCC2)cc1	1%	17µM*	/	-8%	-4%	/
COc1ccc(-n2nc(C(=O)NCC(=O)N3CCN(Cc4ccc5c(c4)OCO5)CC3)c3ccccc3c2=O)cc1OC	-2%	-3%	-11%	-16%	-7%	0%
O=C(N/N=C/c1cccc(Cl)c1)c1c(O)c2c([nH]c1=O)CCCC2	2.5µM*	?	/	?	2.8µM*	/
O=C(O)CCC(=O)Nc1ccc(-c2nc3ccc(C(=O)c4ccccc4)cc3[nH]2)cc1	3%	11µM*	/	9%	0%	/
CCCN(CCC)S(=O)(=O)c1ccc(C(=O)Nc2nc(-c3ccccc3)c(C(=O)OCC)s2)cc1	-3%	-3%	/	0%	-2%	/
COc1ccc(C)cc1NC(=O)c1cc2c(=O)n3cccc(C)c3nc2s1	/	-2%	-3%	/	/	/
COc1cccc(OCc2nc3ccccc3n2Cc2ccccc2)c1	/	?	-19%	/	/	/
CCNc1ncc2nc(-c3cccc(C#N)c3)c(=O)n(CCC#N)c2n1	/	/	/	/	/	-3%
CCc1ccc(-c2ccc(C(=O)Oc3ccc(Br)cc3)cc2)nc1	/	-1%	5%	/	/	/
Cc1cc2nc(-c3cc(NC(=O)c4cc5ccccc5o4)ccc3Cl)oc2cc1C	/	?	8%	/	/	/
CC/C=C\C/C=C\C/C=C\C/C=C\C=C\C(O)CCCC(=O)O (stereo not given)	/	/	1%	/	/	-2%
Cc1cc2oc(=O)c(CC(=O)NCCCN(C)C)c(C)c2c2occ(C(C)(C)C)c12	-4%	?	/	1%	22%	/
